Bioassay records: PubChem BioAssay, National Center for Advancing Translational Sciences (NCATS)
HepG2 tox: HepG2 cytotoxicity, counter-screen for TGF-b inhibitors | HepG2 CAGA-GFP viability, ATP luminescence, 18 h | Potency, µM (highest dose often 46.1 µM), for the others: top-dose activity change, negative = cytotoxicity, actives largely listed as cytotoxic | hit rate 0.76% among 410,000 | AID 588856
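CellTiter-Glo luminescence gave cytotoxicity after 18 hours at 37 degrees C. The cells were HepG2 CAGA-GFP in 1% FBS DMEM, stimulated with 500 pg/mL TGF-beta after compound addition. %Activity was normalised to no-cell wells (complete cell-killing) and DMSO (no toxicity), and curves were fitted and classified.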
TDP1 cell noCPT: qHTS for Inhibitors of human tyrosyl-DNA phosphodiesterase 1 (TDP1): qHTS in cells in absence of CPT; DT40 Tdp1-/- hTDP1 cells, no CPT, ATP luminescence, 48 h; Potency, µM (series often up to 46.2 µM), for inactives: at the highest dose activity change, negative = growth inhibition, actives largely listed as inhibitors; hit rate 15% among 420,000; note: % is set by controls: 0 for no effect and ±100 for the full control effect; nearly all actives have a fitted effect of over 55% in size
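Chicken DT40 Tdp1-/- cells complemented with human TDP1, screened without camptothecin (DMSO vehicle only), 400 cells/well. Compounds pin-transferred, cells incubated at 37 °C for at least 48 hr. Growth read as ATP-dependent luminescence (CellTiter-Glo, 30 min at RT).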
HT1080-NT tox: kills 2HG-producing HT-1080-NT fibrosarcoma cells; HT-1080-NT fibrosarcoma viability, CellTiter-Glo ATP luminescence, 48 h; Potency, µM (series often up to 46.1 µM), without a hit: at the highest dose activity, negative = less viability, most hits filed as cytotoxic; hit rate 1.6% among 360,000; AID 686970;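 note: NT is the 2HG producing partner of a matched IDH1 knockdown line; 0% = DMSO-treated cells and -100% = media-only wells without cells; nearly all actives have a fitted effect of over 55% in size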
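Luminescent CellTiter-Glo readout after 48 hours of compound exposure at 37 degrees C defined viability of HT-1080-NT cells. Activity was normalized to DMSO wells and cell-free media wells; concentration-response curves were fitted and assigned curve classes.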
TGFb inhibitor: TGF-b pathway inhibition; HepG2 CAGA-GFP TGF-b/SMAD3 reporter, GFP fluorescence, 18 h; TGF-beta stimulated, 500 pg/mL final; Potency, µM (highest dose often 46.1 µM), inactives show top-dose activity, negative = inhibition, hits mostly inhibitors; hit rate 1.2% among 410,000; AID 588855; note: % is set by controls: 0 for no effect and ±100 for the full control effect; nearly all actives have a fitted effect of over 65% in size
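Cell-based qHTS in HEPG2 carrying a CAGA-GFP Smad reporter; compounds added before 500 pg/mL final TGF-beta, 18 h incubation at 37 degrees C, GFP fluorescence quantified per cell by imaging cytometry.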
HT1080 IDH1KD tx: kills HT-1080 cells with IDH1 knockdown | HT-1080 IDH1 knockdown viability, ATP luminescence, 48 h | hit rate 2% among 360,000 | AID 686971 | Potency, µM (doses to about 46.1 µM), inactives show top-dose activity, negative = toxicity, usual class: cytotoxic;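 note: 0% = DMSO wells and -100% = cell-free medium wells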
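IDH1KD HT-1080 cells, 750/well, RPMI + 5% FBS; compound pinned after 2 h settling; 48 h, 37 °C; CellTiter-Glo luminescence; % activity normalised to DMSO and no-cell wells; curves fitted, classed by r2 and efficacy.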
TDP1 cell CPT: DT40-hTDP1 cell growth loss with CPT; chicken DT40 Tdp1-/-;hTDP1 cells + 20 nM CPT, ATP luminescence, 48 h; Potency, µM (series often up to 46.2 µM), for the others: top-dose activity change, negative = growth inhibition, most hits filed as inhibitors; hit rate 12% among 420,000; note: % is set by controls: 0 for no effect and ±100 for the full control effect; nearly all actives have a fitted effect of over 55% in size
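Chicken DT40 Tdp1-/- cells complemented with human TDP1, 400 cells/well, exposed to compounds plus 20 nM camptothecin for at least 48 h at 37 C; viability read as ATP content by CellTiter-Glo luminescence.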
The depositor's hits bear a star; [ ] = another dose, or the depositor's remark. Compounds with a hit are over-represented: about 17% of the library has one in this group of screens. Calls come from the whole dose curve; as a rule, active = well fitted curve in the direction sought with a large enough effect; inconclusive = small, poorly fitted or top-dose-only effect, or another doubt; inactive = no such curve, though single readings can be large; an effect the other way counts as inactive or inconclusive. Potency is the fitted concentration of half-maximal effect.

What do the screens show for `CCc1ccc(-n2c(SCc3c(C)noc3C)nnc2-c2ccncc2)cc1`?
HepG2 tox: -5.0%; TDP1 cell noCPT: inconclusive; HT1080-NT tox: -2.3%; TGFb inhibitor: 4.4%; HT1080 IDH1KD tx: -5.2%; TDP1 cell CPT: 20.6µM*

What do the screens show for `CCOC(=O)c1ccc(S(=O)(=O)N2CCN(CC(O)COc3ccc(C#N)cc3)CC2)cc1` (stereo not drawn)?
HepG2 tox: -1.8%; TDP1 cell noCPT: 18.4µM*; HT1080-NT tox: -6.9%; TGFb inhibitor: -15.3%; HT1080 IDH1KD tx: 13.9%; TDP1 cell CPT: inconclusive

What do the screens show for `O=C(CNC(=O)C1COc2ccccc2O1)N/N=C\c1ccc(Br)cc1` (stereo not drawn)?
HepG2 tox: -16.5%; TDP1 cell noCPT: 8.3%; HT1080-NT tox: 0.0%; TGFb inhibitor: -18.1%; HT1080 IDH1KD tx: -0.1%; TDP1 cell CPT: -26.0%

Results for CCOC(=O)c1c(NC(=O)CSc2nc3nc(C)cc(C)n3n2)sc(CC)c1C ?
HepG2 tox: -5.3%; TDP1 cell noCPT: inconclusive; HT1080-NT tox: -2.6%; TGFb inhibitor: -15.2%; HT1080 IDH1KD tx: 12.4%; TDP1 cell CPT: 11.6µM*

How did Clc1ccc(-n2c(SC/C=C/c3ccccc3)nnc2-c2cccnc2)cc1 do in these assays?
HepG2 tox: -28.0%; TDP1 cell noCPT: inconclusive; HT1080-NT tox: inconclusive; TGFb inhibitor: inconclusive; HT1080 IDH1KD tx: inconclusive; TDP1 cell CPT: 23.1µM*

How did COc1ccccc1OCCCn1c(C2CC(=O)N(c3ccc(F)cc3)C2)nc2ccccc21 (stereo not drawn) do in these assays?
HepG2 tox: -6.0%; TDP1 cell noCPT: 8.2µM*; TGFb inhibitor: inconclusive; TDP1 cell CPT: inconclusive

How did COc1cc(-c2coc3c(C(=O)NCc4ccc(N(C)C)cc4)cccc23)ccc1O do in these assays?
HepG2 tox: -21.9%; TDP1 cell noCPT: inconclusive; HT1080-NT tox: inconclusive; TGFb inhibitor: 0.6%; HT1080 IDH1KD tx: inconclusive; TDP1 cell CPT: 16.4µM*

How did CC(=O)c1ccc(OCc2cc(C(=O)N(C)C(C)c3ccon3)no2)cc1 (stereo not drawn) do in these assays?
HepG2 tox: -10.4%; TDP1 cell noCPT: 18.4µM*; HT1080-NT tox: -5.4%; TGFb inhibitor: -4.2%; HT1080 IDH1KD tx: -6.5%; TDP1 cell CPT: inconclusive

How did N#Cc1c(-c2cccs2)nc(SCC(=O)c2cccs2)[nH]c1=O do in these assays?
HepG2 tox: 9.6%; TDP1 cell noCPT: -11.3%; HT1080-NT tox: -4.0%; TGFb inhibitor: 23.4%; HT1080 IDH1KD tx: 1.2%; TDP1 cell CPT: 9.4%

Results for Cc1sc(N/N=C/c2cccnc2)nc1-c1ccccc1 ?
HepG2 tox: -29.7%; TDP1 cell noCPT: inconclusive; HT1080-NT tox: -14.5%; TGFb inhibitor: -21.8%; HT1080 IDH1KD tx: inconclusive; TDP1 cell CPT: -23.9%

Results for O=c1c2[nH]c3ccc(F)cc3c2ncn1CCC1=CCCCC1 ?
HepG2 tox: -5.4%; TDP1 cell noCPT: -14.3%; HT1080-NT tox: 14.8%; TGFb inhibitor: -2.2%; HT1080 IDH1KD tx: -3.6%; TDP1 cell CPT: -3.1%

What do the screens show for `CN(C(=O)COC(=O)c1ccc(-c2ccc(O)cc2)cc1)C1CCS(=O)(=O)C1` (stereo not drawn)?
HepG2 tox: -2.4%; TDP1 cell noCPT: 12.2%; HT1080-NT tox: 6.51µM*; TGFb inhibitor: -11.2%; HT1080 IDH1KD tx: 18.4µM*; TDP1 cell CPT: -7.0%

What do the screens show for `CN(C)Cc1c(-c2ccc(Cl)cc2)nc2ccc(Cl)cn12`?
HepG2 tox: -8.3%; TDP1 cell noCPT: 13µM*; HT1080-NT tox: -1.9%; TGFb inhibitor: 22.1%; HT1080 IDH1KD tx: -26.3%; TDP1 cell CPT: inconclusive

Results for CC[C@]12c3[nH]c4cc(-c5ccco5)ccc4c3CCN1C(=O)[C@@H](CC(=O)NCCc1ccccn1)C[C@@H]2C(=O)N1CCN(C(=O)C2CC2)CC1 ?
HepG2 tox: -2.1%; TDP1 cell noCPT: inconclusive; HT1080-NT tox: -4.6%; TGFb inhibitor: inconclusive; HT1080 IDH1KD tx: -2.9%; TDP1 cell CPT: inconclusive

What do the screens show for `CCOc1ccc(NC(=O)C2CCCN2S(=O)(=O)c2ccc(OCC)cc2)cc1` (stereo not drawn)?
HepG2 tox: 9.9%; TDP1 cell noCPT: -3.0%; HT1080-NT tox: 10.6%; TGFb inhibitor: 15.9%; HT1080 IDH1KD tx: 18.6%; TDP1 cell CPT: 1.2%

How did CC(C)CCNC(=O)CN(Cc1ccc2c(c1)OCO2)C(=O)Cn1nnc(-c2cccs2)n1 do in these assays?
HepG2 tox: -9.2%; TDP1 cell noCPT: -22.7%; HT1080-NT tox: -18.5%; TGFb inhibitor: -10.5%; HT1080 IDH1KD tx: -14.7%; TDP1 cell CPT: -19.2%

What do the screens show for `C=Cc1ccc(Cn2c(C)c(CNCc3ccc(SC)cc3)c(C(=O)O)c2C)cc1`?
HepG2 tox: 12.2%; TDP1 cell noCPT: -2.9%; TGFb inhibitor: 16.9%; TDP1 cell CPT: 4.9%

What do the screens show for `COC(=O)c1cc(NC(=O)Nc2cccc(Cl)c2)ccc1Cl`?
HepG2 tox: -90.5%; TDP1 cell noCPT: 18.4µM*; HT1080-NT tox: 12.6µM*; TGFb inhibitor: 15.8µM*; HT1080 IDH1KD tx: inconclusive; TDP1 cell CPT: 16.4µM*

Results for CCC(=O)Nc1ccccc1-c1nc2ccccc2n(CC(=O)c2ccc(C)c(C)c2)c1=O ?
HepG2 tox: -2.2%; TDP1 cell noCPT: inconclusive; TGFb inhibitor: -4.2%; TDP1 cell CPT: inconclusive

How did COc1ccc2c(c1)-c1nc(-n3ncc(C(=O)NCc4cccnc4)c3C3CC3)ncc1CC2 do in these assays?
TDP1 cell noCPT: 23.1µM*; TDP1 cell CPT: -5.7%[9.04 µM]

Results for CNc1cnn(-c2ccccc2)c(=O)c1Cl ?
HepG2 tox: 42.7%; TDP1 cell noCPT: inconclusive; HT1080-NT tox: 16.3%; TGFb inhibitor: 0.2%; HT1080 IDH1KD tx: 23.1%; TDP1 cell CPT: inconclusive

How did CCOC(=O)Cn1nnnc1C(CC)N(Cc1ccccc1)Cc1cc2cc(C)ccc2[nH]c1=O (stereo not drawn) do in these assays?
HepG2 tox: -10.8%; TDP1 cell noCPT: -29.1%; HT1080-NT tox: 12.0%; TGFb inhibitor: 7.4%; HT1080 IDH1KD tx: -0.8%; TDP1 cell CPT: inconclusive

What do the screens show for `Cc1ccc(/C=C/C(=O)N2CCN(S(=O)(=O)c3c(C)c(C)cc(C)c3C)CC2)o1`?
HepG2 tox: -44.2%; TDP1 cell noCPT: 14.6µM*; HT1080-NT tox: -20.2%; TGFb inhibitor: inconclusive; HT1080 IDH1KD tx: inconclusive; TDP1 cell CPT: 23.1µM*

Results for COc1ccc(-c2ccnc(SCC(=O)Nc3ccccn3)n2)cc1 ?
HepG2 tox: -3.0%; TDP1 cell noCPT: 18.4µM*; HT1080-NT tox: -2.1%; TGFb inhibitor: -13.3%; HT1080 IDH1KD tx: -1.4%[9.24 µM]; TDP1 cell CPT: inconclusive

What do the screens show for `CCOc1ccc(NS(=O)(=O)c2ccc(C(=O)N3CCCCCC3)cc2)cc1`?
HepG2 tox: -16.2%; TDP1 cell noCPT: 18.4µM*; HT1080-NT tox: -10.7%; TGFb inhibitor: -15.9%; HT1080 IDH1KD tx: -21.9%; TDP1 cell CPT: 14.6µM*
